The list is not random: actives were taken first. Their share in the collection is about 6.6%.
Autofluor counter: flagged as autofluorescent in microsphere protease counterscreen; compound autofluorescence counterscreen, microsphere flow cytometry; hits give high values; actives 3.1% (n = 360,000); fluorescence intensity (no concentration beside the values); in the data active means fluorescence intensity above about 16000; inconclusive means no clear call, values can overlap the other calls
BoNT F protease: BoNT/F light chain protease inhibitors, primary screen, biochemical, flow cytometry, MLPCN library | inhibition, % at 10 µM | AID 588497, 2011 | Multiplex microsphere protease cleavage assay | actives 0.22% (n = 360,000); in the data active means inhibition above about 35%, passing the limit was not always enough; inconclusive means no clear call, values can overlap the other calls; further: plate controls were buffer without enzyme for full effect and enzyme alone for no effect
Mtb FBA inh: Mtb FBA enzyme inhibitors, primary screen, biochemical, fluorescence, strain H37Rv | actives 2.3% (n = 360,000) | inhibition, % at 1 µM | purified M. tuberculosis FBA, fluorescence read-out | Fructose-bisphosphate aldolase (Mycobacterium tuberculosis (strain ATCC 25618 / H37Rv)), …; in the data active means inhibition above about 27%;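 further: 0% = vehicle and 100% = reference inhibitor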
Anthrax LF prot: Bacillus anthracis LF protease inhibitors, primary screen, biochemical, multiplex microsphere, MLPCN library | Lethal factor (Bacillus anthracis), P15917 | multiplex microsphere protease cleavage assay | inhibition, % at 10 µM | actives 0.12% (n = 360,000) | AID 588501, 2011; further: plate controls were buffer without enzyme for full effect and enzyme alone for no effect
Target sequence (P15917 whole entry, looked up): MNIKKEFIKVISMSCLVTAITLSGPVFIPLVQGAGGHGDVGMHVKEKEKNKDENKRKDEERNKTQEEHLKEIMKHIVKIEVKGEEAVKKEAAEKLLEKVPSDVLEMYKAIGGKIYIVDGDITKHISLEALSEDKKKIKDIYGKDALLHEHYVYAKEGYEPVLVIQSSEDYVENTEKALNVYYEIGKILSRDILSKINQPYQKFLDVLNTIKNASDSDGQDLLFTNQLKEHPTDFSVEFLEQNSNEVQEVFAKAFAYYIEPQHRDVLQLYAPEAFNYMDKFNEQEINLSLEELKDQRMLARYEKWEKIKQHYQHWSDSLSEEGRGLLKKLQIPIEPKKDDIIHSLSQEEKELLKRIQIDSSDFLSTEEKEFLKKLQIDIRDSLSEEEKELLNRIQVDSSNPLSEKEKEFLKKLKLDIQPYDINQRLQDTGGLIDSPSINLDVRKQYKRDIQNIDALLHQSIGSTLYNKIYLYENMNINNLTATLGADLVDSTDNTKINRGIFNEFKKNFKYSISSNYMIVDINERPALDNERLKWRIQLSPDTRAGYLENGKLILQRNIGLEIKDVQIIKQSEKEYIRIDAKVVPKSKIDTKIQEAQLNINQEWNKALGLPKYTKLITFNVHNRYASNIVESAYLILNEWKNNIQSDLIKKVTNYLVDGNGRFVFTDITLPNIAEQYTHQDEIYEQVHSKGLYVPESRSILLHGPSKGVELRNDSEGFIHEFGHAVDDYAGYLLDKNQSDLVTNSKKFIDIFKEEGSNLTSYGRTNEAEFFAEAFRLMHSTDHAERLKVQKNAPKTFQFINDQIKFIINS
BoNT A protease: BoNT/A light chain protease inhibitors, primary screen, biochemical, flow cytometry, MLPCN library; actives 0.17% (n = 360,000); AID 588499, 2011; inhibition, % at 10 µM; Botulinum neurotoxin type A light chain protease (Clostridium botulinum A str. ATCC 3502); multiplex microsphere protease substrate cleavage; further: plate controls were buffer without enzyme for full effect and enzyme alone for no effect
GDH-TPI counter: GDH-TPI coupling enzyme inhibitors, primary screen, artefact control for M. tuberculosis FBA inhibitor project, biochemical, absorbance, full deck. GDH-TPI coupled enzyme counterscreen, NADH absorbance. inhibition, % at 4.8 µM. actives 1.2% (n = 360,000). AID 588335, 2011; in the data active means inhibition above about 30%;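 further: 0% = DMSO wells and 100% = wells lacking the enzyme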
Starred values were filed as active, the others as inactive. Unless noted, no stated cut-off is given here; in the data, active means inhibition above about 30%; inconclusive means no clear call, values can overlap the other calls; inactive means below that.

How did O=c1nc2ccc(Cl)cn2c2ccc(S(=O)(=O)N3CCOCC3)cc12 do in these assays?
Autofluor counter: 5461; BoNT F protease: 0.4; Mtb FBA inh: 176.3*; Anthrax LF prot: -4.3; BoNT A protease: 1.3; GDH-TPI counter: 15.7

What do the screens show for `CNc1cccc(-c2ccc(C(=O)N3CCOCC3)cc2)n1`?
Autofluor counter: 3773; BoNT F protease: -9.9; Mtb FBA inh: 10.3; Anthrax LF prot: -3.3; BoNT A protease: -0.6; GDH-TPI counter: 15.5

How did O=C(CSc1ccc(Cl)cc1Cl)N1CCC(c2nc3ccccc3s2)CC1 do in these assays?
Autofluor counter: 4346; BoNT F protease: 15.2; Mtb FBA inh: 0.4; Anthrax LF prot: -1.6; BoNT A protease: 0.3; GDH-TPI counter: 3.1

What do the screens show for `O=C(CN1C(=O)NC2(CCCCCC2)C1=O)c1ccc(OC(F)F)cc1OC(F)F`?
Autofluor counter: 5779; BoNT F protease: -0.9; Mtb FBA inh: 0.7; Anthrax LF prot: 0.5; BoNT A protease: 1.1; GDH-TPI counter: -1.4

How did CC(NC(=O)c1ccccc1Br)c1nnc(SCc2ccc([N+](=O)[O-])cc2)n1C (stereo unspecified) do in these assays?
Autofluor counter: 19315*; BoNT F protease: 4.7; Mtb FBA inh: -0.1; Anthrax LF prot: 0.6; BoNT A protease: 2.5; GDH-TPI counter: -8.1

What do the screens show for `Oc1ccc2ccccc2c1CNc1ccc(Br)cn1`?
Autofluor counter: 3912; BoNT F protease: -2.2; Mtb FBA inh: 1.6; Anthrax LF prot: -7.3; BoNT A protease: -0.8; GDH-TPI counter: -1.7

Results for CCNC(=O)C(=O)NCCC1CCCCN1S(=O)(=O)c1cccs1 (stereo unspecified) ?
Autofluor counter: inconclusive; BoNT F protease: inconclusive; Mtb FBA inh: 129.7*; Anthrax LF prot: -2.9; BoNT A protease: 3.1; GDH-TPI counter: 11.5

Results for C=CCn1c2ccccc2n2nc(C)c(=O)nc12 ?
Autofluor counter: 3542; BoNT F protease: -3.9; Mtb FBA inh: 22.2; Anthrax LF prot: -2.5; BoNT A protease: 0.6; GDH-TPI counter: 12.8

How did O=C(Cn1cc([N+](=O)[O-])cn1)Nc1ccn(Cc2c(F)c(F)cc(F)c2F)n1 do in these assays?
Autofluor counter: 23297*; BoNT F protease: 2.7; Mtb FBA inh: -0.8; Anthrax LF prot: -1.6; BoNT A protease: inconclusive; GDH-TPI counter: 0.5

How did O=c1[nH]cnc2c1cnn2Cc1ccccc1 do in these assays?
Autofluor counter: 21532*; BoNT F protease: 2.3; Mtb FBA inh: -3.3; Anthrax LF prot: -2.9; BoNT A protease: inconclusive; GDH-TPI counter: 0.6

Results for Cc1ccc(CNc2nc(N)c([N+](=O)[O-])c(NCCO)n2)cc1 ?
Autofluor counter: 4178; BoNT F protease: inconclusive; Mtb FBA inh: -2.6; Anthrax LF prot: -13.6; BoNT A protease: -5.5; GDH-TPI counter: 52.4*

Results for CCc1ccc2oc(C(=O)NCc3ccncc3)c(C)c2c1 ?
Autofluor counter: 16440*; BoNT F protease: 6.9; Mtb FBA inh: 6.0; Anthrax LF prot: -11.1; BoNT A protease: 10.1; GDH-TPI counter: -19.9

How did O=C1OCCC1Sc1nnc(-c2cccc(Br)c2)o1 (stereo unspecified) do in these assays?
Autofluor counter: 20056*; BoNT F protease: 0.2; Mtb FBA inh: 1.6; Anthrax LF prot: -3.4; BoNT A protease: 1.5; GDH-TPI counter: -2.5

How did Cc1ccc(N(C)S(=O)(=O)c2ccc(C)cc2)cc1 do in these assays?
Autofluor counter: 24242*; BoNT F protease: -6.5; Mtb FBA inh: 0.6; Anthrax LF prot: 0.1; BoNT A protease: -3.5; GDH-TPI counter: 9.7

How did COc1ccc(-c2nc3oc4cc(OC)ccc4c(=O)c3c(=O)n2Cc2ccco2)cc1 do in these assays?
Autofluor counter: 20811*; BoNT F protease: -1.4; Mtb FBA inh: 0.2; Anthrax LF prot: -1.3; BoNT A protease: -0.3; GDH-TPI counter: 10.8

How did CC1CCN(C(=O)CSc2nc(N)cc(N)n2)CC1 do in these assays?
Autofluor counter: 23394*; BoNT F protease: -5.2; Mtb FBA inh: -1.0; Anthrax LF prot: -2.1; BoNT A protease: -3.2; GDH-TPI counter: 6.1

How did c1cncc(-c2nc3ccccc3o2)c1 do in these assays?
Autofluor counter: 2427; BoNT F protease: 2.6; Mtb FBA inh: 10.3; Anthrax LF prot: 0.6; BoNT A protease: 0.6; GDH-TPI counter: 4.1

What do the screens show for `Cc1ccc(Cn2c(N)c(S(=O)(=O)c3cccs3)c3nc4ccccc4nc32)cc1`?
Autofluor counter: 18251*; BoNT F protease: 6.9; Mtb FBA inh: 18.0; Anthrax LF prot: 1.0; BoNT A protease: 6.8; GDH-TPI counter: 8.5

What do the screens show for `O=C(NCC1CCCO1)c1ccc2c(c1)N(Cc1ccc(Cl)cc1)CCS2` (stereo unspecified)?
Autofluor counter: 3469; BoNT F protease: -5.6; Mtb FBA inh: 132.4*; Anthrax LF prot: -5.4; BoNT A protease: 0.0; GDH-TPI counter: 12.4

How did CCOC(=O)N1CCN(S(=O)(=O)N2CCCC(C(=O)NCCc3ccc(OCC)c(OCC)c3)C2)CC1 (stereo unspecified) do in these assays?
Autofluor counter: 5506; BoNT F protease: 7.4; Mtb FBA inh: -5.3; Anthrax LF prot: 2.0; BoNT A protease: 0.3; GDH-TPI counter: 6.5

How did Cc1ccccc1-c1cnc(C(O)c2ccc(F)c(F)c2)[nH]1 (stereo unspecified) do in these assays?
Autofluor counter: 3655; BoNT F protease: -1.5; Mtb FBA inh: 1.2; Anthrax LF prot: -5.8; BoNT A protease: 0.0; GDH-TPI counter: -0.4

How did CN1CCN(Cc2cn3cccnc3n2)CC1 do in these assays?
Autofluor counter: 4910; BoNT F protease: -7.5; Mtb FBA inh: 3.7; Anthrax LF prot: -1.8; BoNT A protease: -0.4; GDH-TPI counter: 3.2

Results for COC(=O)c1ccccc1-c1ccc(/C=N/NC(=O)c2cc3ccccc3o2)o1 ?
Autofluor counter: 9161; BoNT F protease: -5.9; Mtb FBA inh: 5.2; Anthrax LF prot: -4.5; BoNT A protease: 0.1; GDH-TPI counter: 51.7*

What do the screens show for `CCOc1ccc(-c2cc(C(=O)NCC3CCCO3)c3ccccc3n2)cc1` (stereo unspecified)?
Autofluor counter: 2619; BoNT F protease: -16.8; Mtb FBA inh: 18.0; Anthrax LF prot: -1.5; BoNT A protease: -0.4; GDH-TPI counter: 11.5

How did O=C(O)CCC(=O)NC1CCCCC1 do in these assays?
Autofluor counter: 8294; BoNT F protease: 7.0; Mtb FBA inh: 1.4; Anthrax LF prot: -0.7; BoNT A protease: -1.0; GDH-TPI counter: 14.0

What do the screens show for `COc1ccc(C(=O)N/C(=C\c2ccccc2)C(=O)Nc2ccc(C(=O)NCC(=O)O)cc2)cc1`?
Autofluor counter: 3346; BoNT F protease: -4.8; Mtb FBA inh: 11.6; Anthrax LF prot: -0.9; BoNT A protease: -0.5; GDH-TPI counter: 5.1
